Measurements as given in ChEMBL document CHEMBL3988442, “University of Dundee, Small-Polar-MMV Screening Library” (2021).
For some assays here: Entries with a potency or affinity are not part of this list.

Assays:
Set-up in all cases: scale not given: direction of the effect not stated beside the values
[1] = molecular target: Protein translocase subunit SecA (Escherichia coli (strain K12)) (UniProt P10408); experiment: Assay to Identify E. coli SecA ATPase Inhibitors; assay type: functional; conditions: 30 µM
Chain of Protein translocase subunit SecA (Escherichia coli (strain K12)) (P10408 whole entry): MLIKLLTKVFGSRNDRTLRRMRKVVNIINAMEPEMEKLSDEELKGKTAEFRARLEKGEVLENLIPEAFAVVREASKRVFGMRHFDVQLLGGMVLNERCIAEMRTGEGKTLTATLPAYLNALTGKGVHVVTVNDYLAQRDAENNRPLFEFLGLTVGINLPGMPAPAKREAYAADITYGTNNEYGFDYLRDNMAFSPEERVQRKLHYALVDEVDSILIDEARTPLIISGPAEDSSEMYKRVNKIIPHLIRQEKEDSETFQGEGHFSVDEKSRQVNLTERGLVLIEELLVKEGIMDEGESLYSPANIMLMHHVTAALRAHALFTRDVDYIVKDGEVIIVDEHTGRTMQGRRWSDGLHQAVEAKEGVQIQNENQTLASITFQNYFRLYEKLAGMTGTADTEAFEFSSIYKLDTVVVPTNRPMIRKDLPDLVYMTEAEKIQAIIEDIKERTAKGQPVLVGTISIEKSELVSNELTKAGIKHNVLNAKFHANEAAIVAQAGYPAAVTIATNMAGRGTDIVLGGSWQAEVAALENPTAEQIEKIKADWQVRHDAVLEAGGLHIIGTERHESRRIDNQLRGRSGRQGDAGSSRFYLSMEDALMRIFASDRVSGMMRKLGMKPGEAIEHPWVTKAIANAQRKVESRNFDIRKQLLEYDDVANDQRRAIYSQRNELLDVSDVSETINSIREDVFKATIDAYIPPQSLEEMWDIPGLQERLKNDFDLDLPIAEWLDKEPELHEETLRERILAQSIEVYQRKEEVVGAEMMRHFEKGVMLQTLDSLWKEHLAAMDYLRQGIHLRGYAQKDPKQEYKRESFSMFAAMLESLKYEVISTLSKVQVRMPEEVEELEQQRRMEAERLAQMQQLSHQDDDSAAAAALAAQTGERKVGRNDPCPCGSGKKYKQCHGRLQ

[2] = molecular target: T1, Ubiquitin-activating enzyme e1, putative (Leishmania donovani (strain BPK282A1)) (UniProt E9BSI1); experiment: Leishmania donovani Ubiquitin Activating Enzyme (LdE1); assay type: functional; conditions: 30 µM
T1 sequence (whole entry): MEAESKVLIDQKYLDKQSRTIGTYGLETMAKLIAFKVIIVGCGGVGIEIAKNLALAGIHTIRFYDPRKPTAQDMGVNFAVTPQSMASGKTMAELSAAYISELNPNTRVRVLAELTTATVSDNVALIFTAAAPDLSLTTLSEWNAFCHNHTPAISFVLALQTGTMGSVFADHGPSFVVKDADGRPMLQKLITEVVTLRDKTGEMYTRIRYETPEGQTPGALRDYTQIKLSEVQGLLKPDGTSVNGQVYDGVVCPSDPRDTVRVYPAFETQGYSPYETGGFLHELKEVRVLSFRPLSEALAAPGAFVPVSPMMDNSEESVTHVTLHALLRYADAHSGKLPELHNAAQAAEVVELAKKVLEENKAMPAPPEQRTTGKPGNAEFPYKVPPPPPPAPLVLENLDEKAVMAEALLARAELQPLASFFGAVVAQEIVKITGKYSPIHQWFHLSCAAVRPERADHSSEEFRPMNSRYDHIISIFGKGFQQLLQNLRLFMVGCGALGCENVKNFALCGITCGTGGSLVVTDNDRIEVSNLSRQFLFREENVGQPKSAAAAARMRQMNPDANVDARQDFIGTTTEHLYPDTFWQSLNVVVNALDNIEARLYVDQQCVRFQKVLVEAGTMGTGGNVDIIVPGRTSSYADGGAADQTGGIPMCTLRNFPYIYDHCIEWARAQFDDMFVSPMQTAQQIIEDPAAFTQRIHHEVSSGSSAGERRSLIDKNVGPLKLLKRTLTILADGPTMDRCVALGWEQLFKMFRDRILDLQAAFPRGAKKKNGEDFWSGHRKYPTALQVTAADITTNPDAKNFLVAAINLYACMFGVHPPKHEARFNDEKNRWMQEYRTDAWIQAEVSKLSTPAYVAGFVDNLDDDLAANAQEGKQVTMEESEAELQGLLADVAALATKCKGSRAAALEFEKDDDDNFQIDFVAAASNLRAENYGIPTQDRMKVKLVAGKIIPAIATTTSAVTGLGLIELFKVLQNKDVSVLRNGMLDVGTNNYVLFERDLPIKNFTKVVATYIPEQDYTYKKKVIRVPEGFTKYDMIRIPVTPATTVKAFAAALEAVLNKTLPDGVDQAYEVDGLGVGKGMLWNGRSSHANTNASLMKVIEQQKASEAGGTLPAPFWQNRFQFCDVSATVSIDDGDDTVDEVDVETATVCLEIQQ

[3] = molecular target: AMP-activated protein kinase, AMPK (Homo sapiens) (UniProt P54646+O43741+P54619+Q9UGJ0+Q9Y478+Q13131+Q9UGI9); experiment: AMP-dependent Kinase enzyme assay. An in vitro enzyme assay that detects ADP turnover that is directly proportional to AMPK activity. This uses naive AMPK that is activated during the assay with MK-8722; assay type: functional; conditions: 30 µM
[4] = molecular target: Sialic acid-binding Ig-like lectin 9 (Homo sapiens) (UniProt Q9Y336); experiment: Hs-Siglec9 ALPHAscreen SOP 20170721; conditions: 10 µM
Chain of Sialic acid-binding Ig-like lectin 9 (Homo sapiens) (Q9Y336 whole entry): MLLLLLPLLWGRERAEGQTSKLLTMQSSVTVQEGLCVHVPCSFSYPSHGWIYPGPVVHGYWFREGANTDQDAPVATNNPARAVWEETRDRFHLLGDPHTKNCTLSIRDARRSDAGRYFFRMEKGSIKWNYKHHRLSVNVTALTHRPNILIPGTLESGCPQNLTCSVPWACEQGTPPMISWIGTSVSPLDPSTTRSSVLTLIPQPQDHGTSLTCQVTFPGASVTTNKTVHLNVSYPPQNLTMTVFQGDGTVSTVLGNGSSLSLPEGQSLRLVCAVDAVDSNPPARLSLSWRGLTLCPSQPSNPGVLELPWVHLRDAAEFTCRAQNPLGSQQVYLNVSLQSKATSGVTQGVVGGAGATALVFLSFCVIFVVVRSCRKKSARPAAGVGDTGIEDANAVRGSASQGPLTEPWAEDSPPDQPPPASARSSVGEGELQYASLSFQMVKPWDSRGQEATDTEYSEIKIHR

Trypanosoma cruzi = experiment: Trypanosoma cruzi phosphomannomutase and mannose-1-phosphate guanylyltransferase assay; assay type: functional; conditions: 10 µM
[5] = molecular target: T2, Arginase-2, mitochondrial (Homo sapiens) (UniProt P78540); experiment: in vitro enzyme assay to detect the production of urea directly proportional to the activity of Arginase II; assay type: functional; conditions: 33.3 µM; note: in the data most compounds retested in dose-response had high values
T2 sequence (whole entry): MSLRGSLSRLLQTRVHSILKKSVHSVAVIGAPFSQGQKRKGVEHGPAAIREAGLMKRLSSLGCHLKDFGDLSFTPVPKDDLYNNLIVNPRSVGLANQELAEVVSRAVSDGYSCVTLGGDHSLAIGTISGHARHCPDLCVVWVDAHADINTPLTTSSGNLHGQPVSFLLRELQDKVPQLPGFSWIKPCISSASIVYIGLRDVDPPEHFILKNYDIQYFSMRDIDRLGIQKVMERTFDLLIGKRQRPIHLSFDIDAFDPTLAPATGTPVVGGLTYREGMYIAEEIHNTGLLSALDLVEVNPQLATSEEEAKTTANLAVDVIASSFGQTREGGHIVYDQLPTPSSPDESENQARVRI

[6] = molecular target: T3, Proteasome subunit beta (Trypanosoma cruzi) (UniProt O96673); experiment: Trypanosoma cruzi proteasome chymotrypsin-like activity (TcProtChymo) assay.; note: in the data most compounds retested in dose-response had high values; assay type: functional; conditions: 9.37 µM
T3 sequence (whole entry): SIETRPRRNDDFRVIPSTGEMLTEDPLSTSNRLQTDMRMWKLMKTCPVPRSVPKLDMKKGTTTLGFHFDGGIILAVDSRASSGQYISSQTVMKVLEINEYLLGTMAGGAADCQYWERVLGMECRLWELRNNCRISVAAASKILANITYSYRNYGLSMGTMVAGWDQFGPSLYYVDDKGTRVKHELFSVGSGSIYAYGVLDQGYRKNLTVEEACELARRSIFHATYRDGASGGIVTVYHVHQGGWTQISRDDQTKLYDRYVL

Homo sapiens = organism: Homo sapiens; experiment: To identify inhibition of the IFN signalling (Jak-Stat) pathway via expression of an eGFP reporter gene under the control of an IFN-stimulated response element (ISRE) containing MxA promoter.; assay type: functional; conditions: 30 µM
[7] = molecular target: T4, Tyrosyl-tRNA synthetase, putative (Trypanosoma cruzi (strain CL Brener)) (UniProt Q4DSP6); experiment: Trypanosoma cruzi tyrosyl tRNA synthetase (TcYRS) _High Tyrosine SOP; assay type: functional; conditions: 30 µM; note: in the data most compounds retested in dose-response had high values
T4 sequence (whole entry): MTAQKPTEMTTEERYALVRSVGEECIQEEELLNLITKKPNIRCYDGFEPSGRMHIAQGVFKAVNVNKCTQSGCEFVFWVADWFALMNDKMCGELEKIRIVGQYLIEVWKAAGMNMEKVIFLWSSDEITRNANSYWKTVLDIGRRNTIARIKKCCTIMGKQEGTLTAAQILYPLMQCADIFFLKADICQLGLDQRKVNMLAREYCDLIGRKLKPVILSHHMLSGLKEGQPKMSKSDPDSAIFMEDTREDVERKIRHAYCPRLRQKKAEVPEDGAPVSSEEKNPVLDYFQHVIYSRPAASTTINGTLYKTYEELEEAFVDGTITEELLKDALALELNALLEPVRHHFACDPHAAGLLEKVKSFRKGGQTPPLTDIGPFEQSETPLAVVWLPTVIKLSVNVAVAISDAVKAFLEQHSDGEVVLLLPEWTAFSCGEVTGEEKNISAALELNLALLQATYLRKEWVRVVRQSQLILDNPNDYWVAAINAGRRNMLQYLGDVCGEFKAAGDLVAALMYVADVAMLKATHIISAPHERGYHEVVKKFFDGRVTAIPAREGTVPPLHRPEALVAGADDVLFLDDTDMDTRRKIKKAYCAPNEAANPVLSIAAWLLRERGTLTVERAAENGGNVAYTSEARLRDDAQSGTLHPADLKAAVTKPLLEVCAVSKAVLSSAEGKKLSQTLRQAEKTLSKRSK

[8] = molecular target: T4, Tyrosyl-tRNA synthetase, putative (Trypanosoma cruzi (strain CL Brener)); experiment: Trypanosoma cruzi tyrosyl tRNA synthetase (TcYRS) SOP; assay type: functional; conditions: 30 µM
[9] = molecular target: Chromo domain-containing protein 1 (Saccharomyces cerevisiae (strain ATCC 204508 / S288c) (Baker's yeast)) (UniProt P32657); experiment: ScCHD-1 Enzyme Inhibition Assay; assay type: functional; conditions: 30 µM; note: in the data most compounds retested in dose-response had high values
Chain of Chromo domain-containing protein 1 (Saccharomyces cerevisiae (strain ATCC 204508 / S288c) (Baker's yeast)) (P32657 whole entry, the tested form may be a part): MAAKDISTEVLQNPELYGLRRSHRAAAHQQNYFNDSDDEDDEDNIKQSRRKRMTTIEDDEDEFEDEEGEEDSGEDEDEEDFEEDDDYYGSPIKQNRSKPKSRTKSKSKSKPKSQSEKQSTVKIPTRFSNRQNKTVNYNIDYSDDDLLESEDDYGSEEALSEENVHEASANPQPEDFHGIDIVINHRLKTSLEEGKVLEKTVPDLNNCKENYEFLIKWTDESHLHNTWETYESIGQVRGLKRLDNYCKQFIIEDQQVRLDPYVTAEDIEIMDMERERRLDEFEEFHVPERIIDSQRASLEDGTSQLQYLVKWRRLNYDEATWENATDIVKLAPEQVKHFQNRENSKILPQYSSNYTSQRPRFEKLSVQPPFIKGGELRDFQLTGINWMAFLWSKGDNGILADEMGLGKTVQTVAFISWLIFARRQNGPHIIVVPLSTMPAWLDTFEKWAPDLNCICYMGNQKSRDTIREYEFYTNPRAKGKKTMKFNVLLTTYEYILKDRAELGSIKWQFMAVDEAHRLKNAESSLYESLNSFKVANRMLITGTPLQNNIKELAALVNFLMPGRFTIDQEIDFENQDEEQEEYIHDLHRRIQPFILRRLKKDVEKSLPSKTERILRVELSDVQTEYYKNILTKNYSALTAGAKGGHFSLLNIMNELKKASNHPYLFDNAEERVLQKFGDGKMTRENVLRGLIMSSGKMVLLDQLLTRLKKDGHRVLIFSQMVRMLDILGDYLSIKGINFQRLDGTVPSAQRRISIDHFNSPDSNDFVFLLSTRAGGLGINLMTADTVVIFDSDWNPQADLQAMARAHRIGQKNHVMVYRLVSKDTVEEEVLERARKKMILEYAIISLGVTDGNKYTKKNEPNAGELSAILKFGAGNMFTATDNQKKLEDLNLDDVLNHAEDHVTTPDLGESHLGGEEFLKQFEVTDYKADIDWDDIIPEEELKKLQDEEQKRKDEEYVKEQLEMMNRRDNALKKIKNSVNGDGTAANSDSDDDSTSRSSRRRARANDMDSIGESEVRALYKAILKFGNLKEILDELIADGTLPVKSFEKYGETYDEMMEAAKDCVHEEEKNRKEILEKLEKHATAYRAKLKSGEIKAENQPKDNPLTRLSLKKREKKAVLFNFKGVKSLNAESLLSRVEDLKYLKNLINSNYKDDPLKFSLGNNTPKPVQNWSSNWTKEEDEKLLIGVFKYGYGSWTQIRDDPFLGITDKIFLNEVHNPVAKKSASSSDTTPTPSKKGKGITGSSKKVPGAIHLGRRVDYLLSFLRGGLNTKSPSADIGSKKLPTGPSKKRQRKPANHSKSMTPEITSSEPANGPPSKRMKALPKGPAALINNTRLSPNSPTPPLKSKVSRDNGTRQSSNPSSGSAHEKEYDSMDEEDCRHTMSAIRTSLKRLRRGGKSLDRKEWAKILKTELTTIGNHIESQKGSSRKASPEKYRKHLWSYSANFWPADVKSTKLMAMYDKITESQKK

SMILES	Percent Effect [1] [%]	Percent Effect [2] [%]	Percent Effect [3] [%]	Percent Effect [4] [%]	Percent Effect (Trypanosoma cruzi) [%]	Percent Effect [5] [%]	Percent Effect [6] [%]	Percent Effect (Homo sapiens) [%]	Percent Effect [7] [%]	Percent Effect [8] [%]	Percent Effect [9] [%]
Cc1nc2ccccc2c(=O)n1CCC(=O)N1CCSCC1	-6.49	13.2	14.1	6.54	3.19	0	6.85	4.99	6.37	17.1	-13.3
CCn1nc(CC(C)C)cc1C(=O)N1C[C@H](O)[C@@H](N2CCCCC2)C1	-3.95	16	-4.12	15.8	6.33	4.69	12.6	-6.25	2.73	13.6	-6.08
O=C(NCCCN1CCOCC1)Nc1cnc2cc(Cl)ccc2c1O	0.589	17.6	9.55	-8.53	-3.16	-5.34	12.8	31.9	0	1.3	-6.01
CCOCC(O)CN1CCN(C(=O)c2cc(F)ccc2C)CC1 (configuration not stated)	-1.68	0	-2.69	-1.76	0.187	0	-3.72	-13.3	0.971	2.44	2.5
CN(C)CC1CN(c2ncnc3[nH]ccc23)CCO1 (configuration not stated)	-5.15	16.5	22	2.27	0.103	-1.94	13.9	28.5	7.29	15.2	-33
CCn1ncc2c1C(COCC1CC1)CN(S(=O)(=O)N(C)C)C2 (configuration not stated)	0.0926	19.2	-8.78	10.2	2.78	-0.798	10.4	9.33	9.38	18.5	-8.61
CO[C@H]1CN(C(=O)c2ccccn2)[C@@H]2CCCO[C@H]12	-0.127	-2.7	2.92	0.754	-2.25	1.59	17.5	0.992	0	5.13	3.83
COc1ccccc1C1CNC(=O)c2nc(-c3ncc[nH]3)[nH]c2C1 (configuration not stated)	-0.895	16.2	-2.89	12.1	7.14	4.29	14.3	20.7	14.3	29.3	-3.23
CCn1cnnc1C1CCN(C(=O)c2cc3c(s2)CCC3)CC1	-5.61	20.2	-5.35	8.78	6.52	-7.22	20.2	-5.6	8.37	21.5	-4.66
CCNC(=O)N1CCCCC1CCO (configuration not stated)	1.22	8.11	-0.623	17.1	5.99	6.67	-0.69	-3.81	0.529	7.32	-10.1
Cc1nc(C)n(CC2CCCCN2CC(=O)N(C)Cc2ccco2)n1 (configuration not stated)	-1.21	0	13.5	5.38	2.45	0.21	11.9	5.11	0	-2.35	-7.89
c1nc2c(c(-c3ccsc3)n1)CCN(Cc1ccoc1)CC2	-1.1	-5.41	14.1	-1.76	-2.15	-1.67	5.83	12.5	-6.93	-3.66	-0.614
CN1CCC(Oc2ccc(NC(=O)c3ccccc3Br)cc2)CC1	-0.903	-2.6	0.999	7.1	6	-4.14	10.8	7.69	1.07	3.7	-4.57
O=C(c1ccsc1)N1C[C@@H]2C[C@@H](c3nnc(C4CC4)o3)O[C@@H]2C1	-1.51	7.79	6.12	6.45	-4.63	5.81	3.31	15	1.06	3.85	-4.38
Cc1ccc(C(=O)N(C)Cc2cscn2)c(=O)[nH]1	-6.94	15.8	-3.33	3.04	2.24	1.18	4.31	1.38	4.25	2.6	-6.33
CS(=O)(=O)CCC(=O)Nc1cnn(-c2ccccc2Cl)c1	-5.57	13.5	-8	12.3	2.88	-0.185	6.28	6.38	7.92	18.3	-8.04
COc1ccccc1C1(C(=O)NCCN2CCOCC2)CCOCC1	-0.484	10.8	-1.78	-1.23	-0.0943	-2.81	12.4	-15.9	3.45	13.6	-7.26
COC1CCN(C(=O)Cc2csc(-c3ncccn3)n2)CC1	-1.74	10.5	1.3	6.25	6.96	3.83	9.19	-15.6	2.45	17.1	-5.39
CC(=O)N1CCN(c2cc(-c3ccccc3)nc3c(C)c(C)nn23)CC1	-6.15	-11	-6.13	6.66	4.96	2.4	16.2	4.69	7.29	8.64	-7.72
Cc1nnc(N2C[C@H](C(=O)NCC3CC3)[C@@H]3CCO[C@@H]3C2)s1	0.351	0	3.72	2.6	-6.02	-3.23	0.696	7.74	0	1.28	-1.37
CN(C)CCNC(=O)c1cnc2c(c1)nc(-c1ccccc1Cl)n2C	-0.258	8.11	-1.84	30.9	3.81	1.74	9.36	17.4	7.53	16.1	-5.45
CC(C)NC(=O)N1CC[C@@H]2CN(Cc3cccc(Cl)c3)S(=O)(=O)[C@@H]2CC1	-0.309	8	9.12	-2.2	-7.34	-59.3	13.5	35.6	0	10	-7.22
